DAGLB inh = DAGLB lipase inhibitors, primary screen, biochemical, fluorescence, HTS | Diacylglycerol lipase-beta (Homo sapiens), Q8NCG7 | HEK293T DAGLB membrane lysate, EnzChek fluorogenic substrate | inhibition, % at 5.17 µM | actives 0.059% (n = 340,000) | AID 504411, 2011; in the data active = inhibition above about 34%;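 also: 0% = enzyme with vehicle and 100% = wells lacking enzyme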
Rtt109 HAT inh = inhibitors of C. albicans Rtt109/Vps75 HAT, primary screen, biochemical, ThioGlo CoA-SH fluorescence, plate reader | Histone acetyltransferase RTT109 (Candida albicans (strain SC5314 / ATCC MYA-2876)), … | purified Rtt109/Vps75, 4 h | inhibition, % at 34.9 µM | actives 0.16% (n = 330,000) | AID 540336, 2011;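 active = inhibition of at least 50% in every replicate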
ABHD5 PLIN5 PPI = ABHD5-PLIN5 interaction inhibitors, primary screen, cell lysate, split luciferase complementation, luminescence. Perilipin-5 (Homo sapiens) + 1-acylglycerol-3-phosphate O-acyltransferase ABHD5 (Homo …. Split G. princeps luciferase complementation, 4 h. inhibition, % at 4 µM. actives 0.78% (n = 360,000). AID 602281, 2012;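 active = inhibition above the mean inhibition across every tested compound plus 3 SD, cut at about 22% in these data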;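 also: 0% = DMSO only wells and the 100% control is not disclosed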
Myeloid diff MLP = induction of myeloid progenitor differentiation, primary screen, cell-based, flow cytometry, MLPCN library | ER-HoxA9 myeloid progenitors, lysozyme-GFP differentiation | actives 1% (n = 360,000) | calls only at 10 µM;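 active = normalized GFP-positive differentiation at or above the plate's own cutoff, the solvent-only control mean plus 3 SD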;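 also: cells exposed to compound for four days before flow analysis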
HGIII-sPLA2 inh = human group III sPLA2 inhibitors, primary screen, biochemical, QFRET, BODIPY PC-A2 liposome substrate. Group 3 secretory phospholipase A2 (Homo sapiens), Q9NZ20. QFRET BODIPY PC-A2 liposome hydrolysis, fluorescence. inhibition, % at 12.2 µM. actives 0.56% (n = 370,000). AID 743126, 2013;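 active = inhibition above mean plus 3 SD of compounds lying within the high and low control bounds, cut at about 19% in these data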;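 also: 0% = median of test compound wells and 100% = no enzyme DMSO wells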
Target sequence (Q9NZ20 whole entry, looked up): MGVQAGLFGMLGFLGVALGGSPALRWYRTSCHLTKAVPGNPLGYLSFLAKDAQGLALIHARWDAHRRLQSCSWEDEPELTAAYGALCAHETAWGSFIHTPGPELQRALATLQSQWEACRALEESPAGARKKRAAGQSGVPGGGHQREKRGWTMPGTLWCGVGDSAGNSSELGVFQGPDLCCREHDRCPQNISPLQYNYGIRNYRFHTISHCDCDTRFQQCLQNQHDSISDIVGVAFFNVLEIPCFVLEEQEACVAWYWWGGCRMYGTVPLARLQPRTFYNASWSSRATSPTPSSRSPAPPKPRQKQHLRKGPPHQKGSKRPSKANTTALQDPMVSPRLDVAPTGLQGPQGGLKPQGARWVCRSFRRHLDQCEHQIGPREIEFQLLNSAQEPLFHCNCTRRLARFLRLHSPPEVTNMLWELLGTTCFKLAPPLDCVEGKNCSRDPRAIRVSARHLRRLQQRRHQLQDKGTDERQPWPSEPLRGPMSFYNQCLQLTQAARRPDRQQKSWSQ
H9c2 protect = cardioprotection against H2O2-induced cell death, primary screen, uHTS, H9c2 cells, ATPLite luminescence; protection from H2O2 cell death, % at 20 µM; actives 0.63% (n = 360,000); H9c2 cardiomyocytes, H2O2 injury protection, 2 h; AID 588492, 2011;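 active = compounds giving at least 50% protection of heart cells from peroxide-induced death in the single-dose screen, raw or plate-pattern-corrected value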;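 also: 0% = DMSO wells with peroxide and 100% = DMSO wells without peroxide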
* marks the source's active call; other numbers are inactive results; i = inactive; u = inconclusive; x = not tested or not shown; + = active, no number. This is a sample that favours compounds with a hit; in the whole collection about 2.9% have one here.

SMILES | DAGLB inh | Rtt109 HAT inh | ABHD5 PLIN5 PPI | Myeloid diff MLP | HGIII-sPLA2 inh | H9c2 protect
CCOc1ccc(NC(=O)CN(C)C(=O)Cc2c[nH]c3ccccc23)cc1OCC | 0.7 | 29.0 | -4.8 | i | -91.5 | 1.7
O=C(N/N=C/c1cc(Cl)cc(Cl)c1O)c1ccncc1 | -1.2 | -8.3 | -0.9 | u | -19.4 | 50.5*
COc1ccc(-n2ccnc2)cc1 | 2.2 | 4.0 | -4.2 | i | -2.6 | -4.5
C=CCN=c1scc(C)n1/N=C/c1ccc(O)c(O)c1 | 5.3 | 3.4 | 1.7 | i | 2.5 | 65.2*
Cc1ccc(SCCn2nc(C(=O)O)c3ccccc3c2=O)cc1 | -6.1 | -11.4 | -4.4 | i | 0.4 | 23.6
O=C(CN(CCc1ccccc1)S(=O)(=O)c1ccc(Br)cc1)N/N=C/c1ccccc1C(=O)O | 11.3 | 11.0 | -7.7 | i | -8.7 | -4.2
CC(C)(C)CC(C)(C)NCC(O)COc1ccc2c(c1)CCC2 (centres undefined) | 1.4 | 4.9 | -0.2 | i | 5.3 | -18.4
CCOc1ccc(-n2cc(-c3ccccc3)c3c(N4CCOCC4)ncnc32)cc1 | -5.5 | -3.1 | -6.4 | i | -0.8 | 63.0*
Cc1cc(/C=C(\C#N)C(=O)O)c(C)n1CCC(C)C | -0.5 | 3.3 | 2.0 | i | -5.5 | -3.1
CNC(=O)c1c(C)[nH]c(=S)c(C#N)c1-c1ccco1 | -1.7 | -5.5 | 14.2 | i | 0.1 | -1.6
O=C(c1ccc2ncsc2c1)N1CCN(c2cccc(C(F)(F)F)c2)CC1 | -5.2 | 6.6 | -13.7 | + | 5.8 | -4.6
O=C(Nc1cc(S(=O)(=O)N2CCOCC2)ccc1N1CCCCC1)c1cc(-c2ccccn2)nc2ccccc12 | -2.4 | -4.6 | -7.8 | i | 3.5 | 64.0*
Cc1[nH]c2ccccc2c1/C=C/C(=O)c1ccccc1 | 0.0 | -9.9 | 4.3 | + | -6.0 | -0.7
CCCc1cc(N2CCN(C(=O)c3ccco3)CC2)n2c(nc3ccccc32)c1C#N | 3.1 | -69.1 | 7.6 | i | -0.2 | 55.1*
CCOC(=O)C1(C)CCN1C(=O)c1ccc(C#N)cc1 (centres undefined) | x | x | -8.8 | i | 1.2 | 2.0
CCOc1ccc(NC(=O)/C(C#N)=C/c2ccc(N3CCCC3)c(C)c2)cc1 | -4.2 | -2.5 | 1.4 | + | 6.3 | -31.7
COc1ccc(N(C(=O)c2cccnc2)S(=O)(=O)c2cccs2)cc1 | -2.0 | -6.6 | 3.5 | i | -3.2 | 53.6*
COc1ccc2c(c1)c(CC(=O)Nc1cccc(S(N)(=O)=O)c1)c(C)n2C(=O)c1ccc(Cl)cc1 | 0.1 | -3.4 | 2.5 | i | -35.1 | -1.8
O=C(CCc1nc2ccccc2c(=O)[nH]1)Nc1ccc(Cl)c(Cl)c1 | 6.1 | -1.9 | 3.6 | i | -9.7 | 59.5*
Clc1ccc(CSc2ccc(-c3cccnc3)nn2)cc1 | -1.0 | 5.9 | -1.9 | + | 1.8 | 3.3
Cc1nc(-c2cc(C#N)c(=O)[nH]c2C)cs1 | 0.2 | -8.9 | -2.5 | i | 11.5 | 41.5
CC(C)(C)NC(=O)CSc1nc2ccc(Nc3nc(N4CCOCC4)nc(N4CCOCC4)n3)cc2s1 | 0.0 | 4.9 | -0.6 | i | -1.4 | 91.2*
CCc1cccc(CC)c1NC(=O)COC(=O)C1(C)CC1(Cl)Cl (centres undefined) | -4.4 | 31.5 | 1.6 | i | -4.2 | -0.9
CC1Cc2ccccc2N1C(=O)CN1C(=O)NC(C)(c2ccc3c(c2)OCCO3)C1=O (centres undefined) | -0.2 | -4.3 | -1.6 | i | -8.7 | -0.3
COc1ccc(/C=C/C(=O)O)cc1S(=O)(=O)NCc1ccco1 | 1.5 | 50.2* | 9.6 | i | 0.8 | 2.6
CCN1C(=O)/C(=C\c2nc3ccccc3c(=O)n2CC)c2ccccc21 | 7.3 | x | 3.5 | i | 5.3 | 16.0
Cc1ccc(C(=O)Nc2ccccn2)cc1S(=O)(=O)N1CCOCC1 | -4.7 | 0.8 | 4.0 | i | -0.6 | 6.5

Compound activity from PubChem.
